# Tests used:
# Experiment in all cases: thermal shift delta Tm vs DMSO control; higher = stronger stabilization (binding)
# Conditions in all cases: 12.5 µM; protein concentration 2 µM
# LOC_OS01G01410-cb001 = tested on: LOC_OS01G01410-cb001
# Method in brief: (§1)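 Thermal shift values come from differential scanning fluorimetry on purified rice kinase domains made in E. coli, with melting temperatures obtained from Boltzmann fits. Samples of 19.5 μl held 2 μM kinase, 100 mM potassium phosphate pH 7.5, 150 mM NaCl, 10% glycerol, 5 × SYPRO Orange and compound in DMSO, and were heated from 25°C to 95°C at 0.05°C/s. Each shift is a triplicate mean relative to the DMSO-only protein sample.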
# LOC_OS01G02750-cb003 = tested on: LOC_OS01G02750-cb003
# Method in brief: as §1
# LOC_OS01G10900-cb004 = tested on: LOC_OS01G10900-cb004
# Method in brief: as §1
# LOC_OS01G13800-cb001 = tested on: LOC_OS01G13800-cb001
# Method in brief: as §1
# LOC_OS01G14860-cb001 = tested on: LOC_OS01G14860-cb001
# Method in brief: as §1
# LOC_OS01G21960-cb002 = tested on: LOC_OS01G21960-cb002
# Method in brief: as §1
# LOC_OS01G39600-cb002 = tested on: LOC_OS01G39600-cb002
# Method in brief: as §1
# LOC_OS01G48390-cb002 = tested on: LOC_OS01G48390-cb002
# Method in brief: as §1
# LOC_OS01G51400-cb002 = tested on: LOC_OS01G51400-cb002
# Method in brief: as §1
# LOC_OS01G52050-cb004 = tested on: T1, LOC_OS01G52050-cb004
# T1 sequence (whole entry): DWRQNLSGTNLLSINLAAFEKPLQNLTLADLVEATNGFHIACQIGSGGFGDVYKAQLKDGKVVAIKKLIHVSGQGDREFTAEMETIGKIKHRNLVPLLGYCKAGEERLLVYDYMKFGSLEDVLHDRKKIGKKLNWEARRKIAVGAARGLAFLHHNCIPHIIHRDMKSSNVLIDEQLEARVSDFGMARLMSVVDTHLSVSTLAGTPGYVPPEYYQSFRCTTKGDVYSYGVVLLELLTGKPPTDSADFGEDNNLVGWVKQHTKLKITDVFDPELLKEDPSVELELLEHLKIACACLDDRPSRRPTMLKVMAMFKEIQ
# Method in brief: as §1
# LOC_OS01G57100-cb003 = tested on: LOC_OS01G57100-cb003
# Method in brief: as §1
# LOC_OS01G60330-cb001 = tested on: LOC_OS01G60330-cb001
# Method in brief: as §1
# LOC_OS01G60700-cb002 = tested on: LOC_OS01G60700-cb002
# Method in brief: as §1
# LOC_OS01G63280-cb003 = tested on: LOC_OS01G63280-cb003
# Method in brief: as §1
# LOC_OS01G67340-cb003 = tested on: LOC_OS01G67340-cb003
# Method in brief: as §1
# LOC_OS01G70970-cb002 = tested on: LOC_OS01G70970-cb002
# Method in brief: as §1
# LOC_OS02G07810-cb001 = tested on: LOC_OS02G07810-cb001
# Method in brief: as §1
# LOC_OS02G08530-cb003 = tested on: LOC_OS02G08530-cb003
# Method in brief: as §1
# LOC_OS02G14120-cb001 = tested on: LOC_OS02G14120-cb001
# Method in brief: as §1
# LOC_OS02G17970-cb001 = tested on: LOC_OS02G17970-cb001
# Method in brief: as §1
# 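Note: purified Escherichia coli-expressed rice kinase domain construct.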
Structure (SMILES),thermal shift delta Tm (LOC_OS01G01410-cb001) [°C],thermal shift delta Tm (LOC_OS01G02750-cb003) [°C],thermal shift delta Tm (LOC_OS01G10900-cb004) [°C],thermal shift delta Tm (LOC_OS01G13800-cb001) [°C],thermal shift delta Tm (LOC_OS01G14860-cb001) [°C],thermal shift delta Tm (LOC_OS01G21960-cb002) [°C],thermal shift delta Tm (LOC_OS01G39600-cb002) [°C],thermal shift delta Tm (LOC_OS01G48390-cb002) [°C],thermal shift delta Tm (LOC_OS01G51400-cb002) [°C],thermal shift delta Tm (LOC_OS01G52050-cb004) [°C],thermal shift delta Tm (LOC_OS01G57100-cb003) [°C],thermal shift delta Tm (LOC_OS01G60330-cb001) [°C],thermal shift delta Tm (LOC_OS01G60700-cb002) [°C],thermal shift delta Tm (LOC_OS01G63280-cb003) [°C],thermal shift delta Tm (LOC_OS01G67340-cb003) [°C],thermal shift delta Tm (LOC_OS01G70970-cb002) [°C],thermal shift delta Tm (LOC_OS02G07810-cb001) [°C],thermal shift delta Tm (LOC_OS02G08530-cb003) [°C],thermal shift delta Tm (LOC_OS02G14120-cb001) [°C],thermal shift delta Tm (LOC_OS02G17970-cb001) [°C]
CN1CCN(c2ccc(OC(F)(F)F)c(Nc3ncc4c(n3)-c3c(c(C(N)=O)nn3CCO)CC4)c2)CC1,0.81,1.85,0.67,-0.54,0.5,0.64,0.04,-0.15,0.17,1.03,1.21,0.44,0.52,0.63,0.36,0.12,0.04,1.25,1.17,0.51
CCOc1cc2ncc(C#N)c(Nc3ccc(OCc4ccccn4)c(Cl)c3)c2cc1NC(=O)/C=C/CN(C)C [Neratinib (HKI-272)],1.9,1.42,1,0.47,6.67,0.71,5.12,0.77,0.27,2.11,1.51,0.66,1.67,1.02,1.41,0.3,0.52,1,1.97,1.71
Clc1ccc(C2(c3ccc(-c4cn[nH]c4)cc3)CCNCC2)cc1,0.09,0.73,0.17,0.44,0.54,0.46,-0.39,0.45,0,0.38,1.65,0.98,0.54,0.22,-0.1,0.01,1.21,0.59,0.25,1.03
COc1cc(Nc2ncc(F)c(Nc3ccc4c(n3)NC(=O)C(C)(C)O4)n2)cc(OC)c1OC,0.76,0.35,0.54,-0.84,5.04,3.95,4.95,0.28,0.41,7.74,4.83,4.41,0.57,0.28,0.45,2.5,0.41,4,12.4,0.45
N#Cc1c(O)c2c(-c3ccc(-c4ccccc4O)cc3)csc2[nH]c1=O,0.93,1.74,0.92,1.23,0.8,1.72,0.7,0.95,0.44,0.93,3.04,1.32,1.46,0.82,0.95,0.52,1.91,1.2,0.5,1.96
CCS(=O)(=O)N1CC(CC#N)(n2cc(-c3ncnc4[nH]ccc34)cn2)C1,0.57,1.52,0.33,0.37,2.29,1.23,0.17,0.14,0.39,1.36,2.25,0.75,1.26,1.3,0.81,0.39,0.37,1.89,4.11,0.86
